Here are results for 40 compounds from PubChem BioAssay (NCI).

This is part of a sample that, as a whole, favours compounds with a hit. Of some 79,000 tested, about 15% had one in any assay. Values without a mark were called inactive. Activity calls are given as the source filed them. Cut-off read from the data, not from the text of the source: active = growth inhibition above about 70%; inactive = the rest.

One experiment is described as follows: NCI Yeast Anticancer Drug Screen. Data for the cln2 rad14 strain (AID 165).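 Note: 0% = growth equal to vehicle treated cultures.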 To be noted: S. cerevisiae cln2 rad14 strain, at 5.0 µM (retest, dose inferred, filed as 0.5), hits give high values. A digest of the protocol: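 Compounds are applied to the cln2 rad14 yeast strain, and growth is then compared with that of vehicle-treated cultures to give inhibition.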
For `CCC(c1ccccc1)N1C(=O)c2ccccc2S1(=O)=O` (stereo not given), the growth inhibition was -6%.

For `Cc1ccc2cc3ccccc3c(-c3ccccc3)c2c1`, the growth inhibition is 5%.

Regarding `CC(=O)Oc1ccc(C)cc1C(C)(C)C`, the growth inhibition was 1%.

Consider `CCCCCCCCCCC[N+](C)(C)CCCCCC[N+](C)(C)CCCCCCCCCCC`, for which the growth inhibition was 96% (active).

For `CCN(CC)CCCNc1nc(NCCCN(CC)CC)c2nc(-c3ccccc3)c(-c3ccccc3)nc2n1`, the growth inhibition was 0%.

As to `O=[N+]([O-])c1cnc(Sc2cncc[n+]2[O-])s1`, the growth inhibition is 98% (active).

Regarding `O=c1[nH]c(=O)c2cc([N+](=O)[O-])cc([N+](=O)[O-])c2[nH]1`, the growth inhibition is -3%.

As to `O=C(NC(=O)C(F)(F)F)Nc1ccc(Cl)cc1`, the growth inhibition is 4%.

For the compound `O=[N+]([O-])c1ccc(S)c(Cl)c1`, the growth inhibition is 0%.

On to `CS(=O)(=O)n1c(C(O)c2ccccc2)nc2ccccc21` (stereo not given), for which the growth inhibition is -82%.

In the case of `O=C(NCc1ccccc1)C1C(=O)N(Cc2ccccc2)C(=O)/C1=N/O` (stereo not given), the growth inhibition is -4%.

In the case of `C[n+]1c(/C=C/c2ccccc2Cl)sc2ccccc21`, the growth inhibition is 59%.

`CC(=O)c1ccc(Cl)c(N=Cc2cc(Br)ccc2O)c1`: the growth inhibition was 34%.

As to `O=C(c1ccc(Cl)cc1)c1ccc([N+](=O)[O-])cc1`, the growth inhibition was -3%.

With `Nc1ccc2c(c1)[nH]c(=O)c1cc(Cl)c(Cl)cc12`, the growth inhibition was 63%.

For `COc1ccc(C2CC(c3c(O)ccc4ccccc34)=NN2)cc1OC` (stereo not given), the growth inhibition was -11%.

Take `CC[N+]1(C)CCC(O)(c2ccc(Cl)c(Cl)c2)C(C(=O)c2ccc(Cl)c(Cl)c2)C1` (stereo not given): the growth inhibition is 6%.

`Nc1nc(Cl)cc(NCC2(CO)CC(CCCc3ccccc3)C2)n1` (stereo not given): the growth inhibition is 13%.

For the compound `Nc1nc(-c2cc3cc(Cl)ccc3o2)cs1`, the growth inhibition is 35%.

`O=C(N(c1ccc(Cl)cc1)c1ccc(Cl)cc1)C(Cl)(Cl)Cl`: the growth inhibition was 14%.

On to `NC(CSSCC(N)C(=O)Nc1ccc2ccccc2c1)C(=O)Nc1ccc2ccccc2c1` (stereo not given), for which the growth inhibition is 21%.

`O=C/C=C/c1cc([N+](=O)[O-])ccc1Cl`: the growth inhibition was -55%.

With `COc1cc(C(c2cc3c(cc2OC(C)=O)OCO3)C(C(C)=O)C(C)=O)cc(OC)c1OC(C)=O` (stereo not given), the growth inhibition is -1%.

On to `CCCCc1ccc(Nc2nc(N)c3[nH]cnc3n2)cc1`, for which the growth inhibition was 21%.

In the case of `O=C(O)/C=C/C(=O)Nc1cccc2ccccc12`, the growth inhibition is 39%.

Take `Cc1cc(O)c(C(=O)/C=C/c2ccnc3ccccc23)c(=O)o1`: the growth inhibition is 11%.

Turning to `ONC1=Nc2ccccc2OCc2cc(Br)c(Br)cc2COc2ccccc2N=C1NO`, the growth inhibition is -1%.

For the compound `NNC(=O)c1ccc(N)cc1O`, the growth inhibition was -2%.

In the case of `O=C(N/C(=C\c1ccc2c(c1)OCO2)c1nc2ccccc2s1)c1ccccc1`, the growth inhibition was 10%.

Consider `CC1=NN(C(=O)c2ccncc2)C(=O)C1N=Nc1ccc(C)c([N+](=O)[O-])c1` (stereo not given), for which the growth inhibition is 6%.

As to `COc1ccc2nc3cc(Cl)ccc3c(Nc3nccs3)c2c1`, the growth inhibition is 9%.

On to `S=C(S)NCCN1CCNCC1`, for which the growth inhibition was -3%.

With `ClCc1nc2ccccc2c2ccccc12`, the growth inhibition was 10%.

`ClC1=C(Cl)C(Cl)(C(Cl)(Cl)Cl)C(Cl)=C1Cl`: the growth inhibition was 99% (active).

Regarding `FC(F)(F)COP1(OCC(F)(F)F)=NP(OCC(F)(F)F)(OCC(F)(F)F)=NP(c2ccccc2)(c2ccccc2)=N1`, the growth inhibition is 2%.

Turning to `CC(C)c1c(P(=O)(c2ccccc2)c2ccccc2)n(C)c2ccccc12`, the growth inhibition was -4%.

For `CN(CCC1CCCCC1)CCC1CCCCC1`, the growth inhibition was 14%.

As for `Cc1nc(Cl)nc(N)c1[N+](=O)[O-]`, the growth inhibition was -3%.

As to `Nc1ccc2[nH]c3ccccc3c2c1`, the growth inhibition is -5%.

Consider `COc1ccc(NC(=O)CSC(N)=O)cc1`, for which the growth inhibition was 0%.

The same experiment, now with this note: S. cerevisiae cln2 rad14 strain, at 50.0 µM (retest, dose inferred, filed as 5.0), hits give high values.
For `CCC(c1ccccc1)N1C(=O)c2ccccc2S1(=O)=O` (stereo not given), the growth inhibition is -3%.

Consider `Cc1ccc2cc3ccccc3c(-c3ccccc3)c2c1`, for which the growth inhibition was -16%.

As for `CC(=O)Oc1ccc(C)cc1C(C)(C)C`, the growth inhibition was -1%.

As for `CCCCCCCCCCC[N+](C)(C)CCCCCC[N+](C)(C)CCCCCCCCCCC`, the growth inhibition was 99% (active).

As to `CCN(CC)CCCNc1nc(NCCCN(CC)CC)c2nc(-c3ccccc3)c(-c3ccccc3)nc2n1`, the growth inhibition was 47%.

In the case of `O=[N+]([O-])c1cnc(Sc2cncc[n+]2[O-])s1`, the growth inhibition was 99% (active).

On to `O=c1[nH]c(=O)c2cc([N+](=O)[O-])cc([N+](=O)[O-])c2[nH]1`, for which the growth inhibition is 63%.

Regarding `O=C(NC(=O)C(F)(F)F)Nc1ccc(Cl)cc1`, the growth inhibition is 0%.

As for `O=[N+]([O-])c1ccc(S)c(Cl)c1`, the growth inhibition was 55%.

Regarding `CS(=O)(=O)n1c(C(O)c2ccccc2)nc2ccccc21` (stereo not given), the growth inhibition is -1%.

In the case of `O=C(NCc1ccccc1)C1C(=O)N(Cc2ccccc2)C(=O)/C1=N/O` (stereo not given), the growth inhibition is -1%.

With `C[n+]1c(/C=C/c2ccccc2Cl)sc2ccccc21`, the growth inhibition is 92% (active).

In the case of `CC(=O)c1ccc(Cl)c(N=Cc2cc(Br)ccc2O)c1`, the growth inhibition was 56%.

As for `O=C(c1ccc(Cl)cc1)c1ccc([N+](=O)[O-])cc1`, the growth inhibition is 1%.

On to `Nc1ccc2c(c1)[nH]c(=O)c1cc(Cl)c(Cl)cc12`, for which the growth inhibition is 77% (active).

On to `COc1ccc(C2CC(c3c(O)ccc4ccccc34)=NN2)cc1OC` (stereo not given), for which the growth inhibition was 97% (active).

For `CC[N+]1(C)CCC(O)(c2ccc(Cl)c(Cl)c2)C(C(=O)c2ccc(Cl)c(Cl)c2)C1` (stereo not given), the growth inhibition was 99% (active).

Take `Nc1nc(Cl)cc(NCC2(CO)CC(CCCc3ccccc3)C2)n1` (stereo not given): the growth inhibition is 12%.

With `Nc1nc(-c2cc3cc(Cl)ccc3o2)cs1`, the growth inhibition is 50%.

Consider `O=C(N(c1ccc(Cl)cc1)c1ccc(Cl)cc1)C(Cl)(Cl)Cl`, for which the growth inhibition is 65%.

`NC(CSSCC(N)C(=O)Nc1ccc2ccccc2c1)C(=O)Nc1ccc2ccccc2c1` (stereo not given): the growth inhibition was 99% (active).

On to `O=C/C=C/c1cc([N+](=O)[O-])ccc1Cl`, for which the growth inhibition is 46%.

On to `COc1cc(C(c2cc3c(cc2OC(C)=O)OCO3)C(C(C)=O)C(C)=O)cc(OC)c1OC(C)=O` (stereo not given), for which the growth inhibition was 1%.

As for `CCCCc1ccc(Nc2nc(N)c3[nH]cnc3n2)cc1`, the growth inhibition is 34%.

Regarding `O=C(O)/C=C/C(=O)Nc1cccc2ccccc12`, the growth inhibition was 100% (active).

`Cc1cc(O)c(C(=O)/C=C/c2ccnc3ccccc23)c(=O)o1`: the growth inhibition is 8%.

As for `ONC1=Nc2ccccc2OCc2cc(Br)c(Br)cc2COc2ccccc2N=C1NO`, the growth inhibition is 81% (active).

On to `NNC(=O)c1ccc(N)cc1O`, for which the growth inhibition was -11%.

For `O=C(N/C(=C\c1ccc2c(c1)OCO2)c1nc2ccccc2s1)c1ccccc1`, the growth inhibition is 97% (active).

Consider `CC1=NN(C(=O)c2ccncc2)C(=O)C1N=Nc1ccc(C)c([N+](=O)[O-])c1` (stereo not given), for which the growth inhibition was 24%.

Take `COc1ccc2nc3cc(Cl)ccc3c(Nc3nccs3)c2c1`: the growth inhibition is 87% (active).

In the case of `S=C(S)NCCN1CCNCC1`, the growth inhibition is 1%.

Turning to `ClCc1nc2ccccc2c2ccccc12`, the growth inhibition was 13%.

On to `ClC1=C(Cl)C(Cl)(C(Cl)(Cl)Cl)C(Cl)=C1Cl`, for which the growth inhibition was 98% (active).

For `FC(F)(F)COP1(OCC(F)(F)F)=NP(OCC(F)(F)F)(OCC(F)(F)F)=NP(c2ccccc2)(c2ccccc2)=N1`, the growth inhibition was -6%.

For `CC(C)c1c(P(=O)(c2ccccc2)c2ccccc2)n(C)c2ccccc12`, the growth inhibition was 98% (active).

For the compound `CN(CCC1CCCCC1)CCC1CCCCC1`, the growth inhibition was 73% (active).

For the compound `Cc1nc(Cl)nc(N)c1[N+](=O)[O-]`, the growth inhibition was 19%.

Turning to `Nc1ccc2[nH]c3ccccc3c2c1`, the growth inhibition is 3%.

`COc1ccc(NC(=O)CSC(N)=O)cc1`: the growth inhibition is -5%.
